In PubChem BioAssay (NCATS):
Results filed as inconclusive are left out. Active and inactive are the calls of the source. The call rests on the fitted dose curve; in most records, active means well fitted curve in the direction sought with a large enough effect; inconclusive means small, poorly fitted or top-dose-only effect, or another doubt; inactive means no such curve, though single readings can be large; an effect the other way counts as inactive or inconclusive.

What was measured:
[1] = Quantitative High-Throughput drug screen in 47 multiple myeloma cell lines against the NCATS MIPE library collection: MOLP8_DSMZ cell viability assay (AID 1918977); further: nearly all actives have a fitted effect of over 45% in size
Outline: (§1)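 ATP-based luminescence (CellTiter-Glo, 5 min RT incubation) quantified surviving cells following two days' treatment with MIPE 4.0 agents at 37 °C, 5% CO2.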

[2] = Quantitative High-Throughput drug screen in 47 multiple myeloma cell lines against the NCATS MIPE library collection: OCIMY7_PLB cell viability assay (AID 1918987); details: OCI-MY7 myeloma viability, CellTiter-Glo ATP, 48 h; viability (% of DMSO): at 45.8 µM; further: nearly all actives have a fitted effect of over 65% in size; on viability (% of DMSO): series mostly up to about 46 µM
Outline: as §1

[3] = Quantitative High-Throughput drug screen in 47 multiple myeloma cell lines against the NCATS MIPE library collection: OCIMY5_PLB cell viability assay (AID 1918988); further: nearly all actives have a fitted effect of over 65% in size
Outline: as §1

[4] = Quantitative High-Throughput drug screen in 47 multiple myeloma cell lines against the NCATS MIPE library collection: U266_ATCC cell viability assay (AID 1919864); further: nearly all actives have a fitted effect of over 35% in size;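 on viability (% of DMSO control): 0% = media-only wells without cells and 100% = DMSO-only wells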
Outline: as §1

[5] = Quantitative High-Throughput drug screen in 47 multiple myeloma cell lines against the NCATS MIPE library collection: PE2_PLB cell viability assay (AID 1919869); further: nearly all actives have a fitted effect of over 35% in size
Outline: as §1

[6] = Quantitative High-Throughput drug screen in 47 multiple myeloma cell lines against the NCATS MIPE library collection: NCIH929_DSMZ cell viability assay (AID 1918978); further: nearly all actives have a fitted effect of over 35% in size
Outline: as §1

[7] = Quantitative High-Throughput drug screen in 47 multiple myeloma cell lines against the NCATS MIPE library collection: OCIMY1_PLB cell viability assay (AID 1918979); further: nearly all actives have a fitted effect of over 35% in size;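 on viability: series mostly up to about 46 µM; 100% = DMSO-only wells and 0% = cell-free media-only wells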
Outline: as §1

[8] = Quantitative High-Throughput drug screen in 47 multiple myeloma cell lines against the NCATS MIPE library collection: MM1S_ATCC cell viability assay (AID 1918980); further: nearly all actives have a fitted effect of over 45% in size
Outline: as §1

[9] = Quantitative High-Throughput drug screen in 47 multiple myeloma cell lines against the NCATS MIPE library collection: MM1R_ATCC cell viability assay (AID 1918981); further: nearly all actives have a fitted effect of over 35% in size
Outline: as §1

[10] = Quantitative High-Throughput drug screen in 47 multiple myeloma cell lines against the NCATS MIPE library collection: LP1_DSMZ cell viability assay (AID 1918982); further: nearly all actives have a fitted effect of over 35% in size
Outline: as §1

[11] = Quantitative High-Throughput drug screen in 47 multiple myeloma cell lines against the NCATS MIPE library collection: KMS28PE_JCRB cell viability assay (AID 1918983); further: nearly all actives have a fitted effect of over 35% in size
Outline: as §1

[12] = Quantitative High-Throughput drug screen in 47 multiple myeloma cell lines against the NCATS MIPE library collection: KMS34_JCRB cell viability assay (AID 1918985); further: nearly all actives have a fitted effect of over 40% in size
Outline: as §1

[13] = Quantitative High-Throughput drug screen in 47 multiple myeloma cell lines against the NCATS MIPE library collection: OPM1_PLB cell viability assay (AID 1918989); further: nearly all actives have a fitted effect of over 40% in size
Outline: as §1

[14] = Quantitative High-Throughput drug screen in 47 multiple myeloma cell lines against the NCATS MIPE library collection: XG6_PLB cell viability assay (AID 1919865); further: nearly all actives have a fitted effect of over 40% in size
Outline: as §1

[15] = Quantitative High-Throughput drug screen in 47 multiple myeloma cell lines against the NCATS MIPE library collection: XG1_PLB cell viability assay (AID 1919866); further: nearly all actives have a fitted effect of over 35% in size
Outline: as §1

[16] = Quantitative High-Throughput drug screen in 47 multiple myeloma cell lines against the NCATS MIPE library collection: VP6_DJ cell viability assay (AID 1919867); further: nearly all actives have a fitted effect of over 40% in size;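 on viability (% of DMSO): 100% = DMSO-only wells and 0% = wells with media alone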
Outline: as §1

[17] = Quantitative High-Throughput drug screen in 47 multiple myeloma cell lines against the NCATS MIPE library collection: PCM6_Riken cell viability assay (AID 1919870); further: nearly all actives have a fitted effect of over 30% in size
Outline: as §1

[18] = Quantitative High-Throughput drug screen in 47 multiple myeloma cell lines against the NCATS MIPE library collection: SKMM1_PLB cell viability assay (AID 1919863); details: SKMM1 myeloma viability, CellTiter-Glo ATP, 48 h; viability: active compounds read low; further: nearly all actives have a fitted effect of over 35% in size; on viability: series mostly up to about 46 µM
Outline: as §1

[19] = Quantitative High-Throughput drug screen in 47 multiple myeloma cell lines against the NCATS MIPE library collection: UTMC2_PLB cell viability assay (AID 1919868); details: CellTiter-Glo ATP luminescence, 48 h; viability (% of DMSO control): at 45.8 µM; further: nearly all actives have a fitted effect of over 55% in size;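 on viability (% of DMSO control): 100% = DMSO-only wells and 0% = media-only wells without cells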
Outline: as §1

[20] = Quantitative High-Throughput drug screen in 47 multiple myeloma cell lines against the NCATS MIPE library collection: L363_DSMZ cell viability assay (AID 1918984); further: nearly all actives have a fitted effect of over 40% in size
Outline: as §1
Potency means the concentration at half of the fitted maximal effect.

Clc1cc(Cl)cc(CNc2ncncc2-c2ccc3c(c2)OCO3)c1
active: Potency [2] 4.69 µM | Potency [3] 20.9 µM | Potency [5] 20.9 µM
inactive: Potency [1] | Potency [4]

CC(=Cc1ccccc1)C=C1SC(=S)N(CC(=O)O)C1=O
inactive: Potency [6] | Potency [7] | Potency [8] | Potency [9] | Potency [10] | Potency [11] | Potency [12] | Potency [13] | Potency [4] | Potency [14] | Potency [15] | Potency [16] | Potency [5] | Potency [17]

CC(=O)N(C)C1(c2ccccc2)CCN(CCC[C@]2(c3ccc(Cl)c(Cl)c3)CCCN(C(=O)c3ccccc3)C2)CC1
active: Potency [6] 11.8 µM | Potency [7] 26.4 µM | Potency [8] 20.9 µM | Potency [9] 23.5 µM | Potency [10] 26.4 µM | Potency [11] 20.9 µM | Potency [2] 14.8 µM | Potency [3] 18.7 µM | Potency [13] 18.7 µM | Potency [4] 23.5 µM | Potency [14] 8.33 µM | Potency [16] 13.2 µM | Potency [5] 20.9 µM | Potency [17] 13.2 µM

COc1ccc(-c2nc(N3CCOCC3)c3sc(CN(C)c4ncc(C(=O)NO)cn4)cc3n2)cn1
active: Potency [7] 0.0059 µM | Potency [5] 0.001 µM
inactive: Potency [1] | Potency [8] | Potency [9] | Potency [13] | Potency [16]

COC(=O)C1=CO[C@@H](O)[C@@H]2C(CO)=CC[C@@H]12
inactive: Potency [10]
active: Potency [1] 23.5 µM | Potency [5] 20.9 µM

CC(=NNC(=S)N1CCC1)c1ccccn1
inactive: Potency [1] | Potency [2] | Potency [19] | Potency [5]
active: Potency [7] 0.0074 µM | Potency [13] 0.0037 µM | Potency [18] 0.0059 µM

CNC1CCC(N(Cc2cccc(-c3ccncc3)c2)C(=O)c2sc3c(F)ccc(F)c3c2Cl)CC1 (centres undefined)
active: Potency [6] 4.69 µM | Potency [7] 23.5 µM | Potency [8] 14.8 µM | Potency [9] 18.7 µM | Potency [10] 23.5 µM | Potency [11] 16.6 µM | Potency [20] 11.8 µM | Potency [2] 0.0662 µM | Potency [3] 18.7 µM | Potency [13] 13.2 µM | Potency [18] 18.7 µM | Potency [4] 18.7 µM | Potency [14] 14.8 µM | Potency [15] 18.7 µM | Potency [16] 13.2 µM | Potency [19] 20.9 µM | Potency [5] 10.5 µM | Potency [17] 14.8 µM

CC(C)(C)NC(=O)Nc1cccc(Nc2ncc(F)c(NC(C)(C)CO)n2)c1
inactive: Potency [1] | Potency [7] | Potency [4]
active: Potency [2] 2.35 µM | Potency [3] 3.72 µM | Potency [13] 13.2 µM | Potency [14] 20.9 µM | Potency [15] 3.72 µM | Potency [5] 18.7 µM

OC[C@H]1O[C@@H](Oc2cc(O)cc(C=Cc3ccc(O)cc3)c2)[C@H](O)[C@@H](O)[C@H]1O
inactive: Potency [1] | Potency [9] | Potency [11] | Potency [12] | Potency [4] | Potency [19] | Potency [5]
active: Potency [3] 9.35 µM

c1cc(-c2sc(-c3ccncc3)c(-c3ccncc3)c2-c2ccncc2)ccn1
inactive: Potency [1] | Potency [7] | Potency [10] | Potency [12]
active: Potency [8] 26.4 µM | Potency [20] 3.32 µM | Potency [2] 5.26 µM | Potency [15] 11.8 µM | Potency [16] 9.35 µM | Potency [5] 14.8 µM

O=C(Nc1cccc(Br)c1)c1cccc(S(=O)(=O)N2CCCCCC2)c1
inactive: Potency [1]
active: Potency [7] 14.8 µM | Potency [9] 18.7 µM | Potency [10] 10.5 µM | Potency [20] 13.2 µM | Potency [3] 18.7 µM | Potency [13] 18.7 µM | Potency [14] 14.8 µM | Potency [15] 16.6 µM | Potency [16] 16.6 µM

COc1ccc2c3c1OC1C[C@@H](O)C=C[C@@]31CCN(C)C2 (some centres undefined)
active: Potency [6] 16.6 µM | Potency [8] 20.9 µM | Potency [2] 4.18 µM | Potency [3] 10.5 µM | Potency [4] 4.18 µM
inactive: Potency [7] | Potency [9] | Potency [10] | Potency [11] | Potency [12] | Potency [13] | viability [18] 103%

CC=CCC=CCCC(=O)[C@H]1O[C@@H]1C(N)=O
active: Potency [1] 14.8 µM | Potency [8] 20.9 µM | Potency [9] 18.7 µM | Potency [2] 14.8 µM | Potency [3] 14.8 µM | Potency [18] 18.7 µM | Potency [14] 18.7 µM | Potency [15] 20.9 µM | Potency [16] 23.5 µM | Potency [5] 23.5 µM | Potency [17] 20.9 µM

CCc1ccc(OCc2ccccc2C(=O)Nc2ccc3nc(C)cc(N)c3c2)cc1
active: Potency [6] 1.05 µM | Potency [7] 8.33 µM | Potency [8] 4.69 µM | Potency [9] 3.32 µM | Potency [10] 8.33 µM | Potency [11] 8.33 µM | Potency [20] 1.18 µM | Potency [12] 7.43 µM | Potency [2] 1.05 µM | Potency [3] 7.43 µM | Potency [13] 1.32 µM | Potency [4] 5.9 µM | Potency [14] 1.05 µM | Potency [15] 1.48 µM | Potency [16] 1.32 µM | Potency [19] 3.32 µM | Potency [5] 2.35 µM | Potency [17] 1.18 µM

COc1cccc([C@@H](C)NCCCc2ccccc2Cl)c1
inactive: Potency [1] | Potency [7] | Potency [10] | Potency [11] | Potency [12] | Potency [3] | Potency [13] | viability [18] 122%
